HSP90 refold inh: HSP90 inhibitors, primary screen, cell lysate, luminescence. Heat shock protein HSP 90 (rabbit reticulocyte lysate; luciferase refolding). Rabbit reticulocyte lysate, luciferase refolding luminescence, 3 h. inhibition, % at 5.6 µM. actives 0.91% (n = 290,000);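 active = inhibition above the screen-wide mean plus 3 SD, computed separately per campaign, cut at about 16% in these data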;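 note: inhibitors lower the luminescence because luciferase stays unfolded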
ARNT TACC3 PPI: disruptors of ARNT/TACC3 protein interaction, primary screen, biochemical, AlphaScreen, single concentration. inhibition, % at 9.99 µM. actives 0.66% (n = 390,000). Transforming acidic coiled-coil-containing protein 3 (Homo sapiens), Q9Y6A5. AlphaScreen His-ARNT PAS-B/GST-TACC3 binding, luminescence; TACC3 fragment carries E629A point mutation. AID 623870, 2012;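 active = mean inhibition of replicates at least 50% and at least half of replicates each reaching 50%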
HSF1 activator: HSF-1 activators, primary screen, NIH3T3-HGL cells, MG132 stress, luminescence, single point. actives 1.7% (n = 300,000). NIH3T3-HGL HSF-1 luciferase reporter, 8 h; 100% = twice DMSO control signal. activation, % at 9 µM;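 active = mean replicate activation of at least 50% with a set share of replicates each reaching 50%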
HIF act: HIF pathway transcriptional activators, primary screen, cell-based, U2OS HRE-luciferase, luminescence. U2OS HRE-luciferase reporter; normalized: DMSO 0%, desferrioxamine 100%. AID 1910, 2009. actives 0.32% (n = 300,000). activation, % at 7.5 µM (by protocol);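 active = mean activation of at least 10% of the iron chelator positive control signal, with at least half of replicates also reaching 10%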
HSF1 inh: HSF1 inhibitors in luciferase reporter cells, primary screen, cell-based, NIH3T3, luminescence; actives 0.77% (n = 300,000); activity change, negative = inhibition, % at 7.5 µM (by protocol); NIH3T3-HGL HSE-luciferase, MG132-induced, luminescence 8 h; hits give low values; AID 2098, 2009;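 active = more than half of replicate wells show activity change below -50%, luminescence cut by over half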;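 note: luciferase reports HSF-1 transcriptional activity via heat shock element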
Hits are given with their value; . = inactive; / = no result given; + = active, no number. Hits are enriched below; roughly 3.1% of the tested compounds scored in any of these assays.

SMILES | HSP90 refold inh | ARNT TACC3 PPI | HSF1 activator | HIF act | HSF1 inh
Cc1cc(C(=O)Cn2nc(C(=O)O)c3ccccc3c2=O)c(C)n1-c1ccc(F)cc1 | 17 | . | . | . | .
C[C@@H]1CN([C@@H](C)CO)C(=O)Cc2cc(NC(=O)Nc3ccc4c(c3)OCO4)ccc2O[C@H]1CN(C)Cc1ccc(-c2ccccc2)cc1 | / | . | / | / | /
Cc1ccccc1NC(=O)c1ccccc1O | . | . | . | 408 | .
CN(C)C(=O)[C@@H]1[C@@H](CO)[C@@H]2Cn3c(ccc(-c4ccccc4F)c3=O)[C@H]1N2C | / | . | / | / | /
Cc1ccc(S(=O)(=O)N[C@@H]2CC[C@@H](CCn3cc(-c4cccc(F)c4)nn3)O[C@@H]2CO)cc1 | / | . | / | / | /
CCOC(=O)Nc1ccc2c(c1)N(C(=O)CCN1CCOCC1)c1ccccc1S2=O (stereo not given) | . | . | 80 | . | .
COc1ccc(NC(=O)N(C)C[C@H]2Oc3ccc(NS(=O)(=O)c4ccc(F)cc4)cc3C(=O)N([C@@H](C)CO)C[C@H]2C)cc1 | / | . | / | / | /
CCCNC(=O)C[C@@H]1C[C@@H]2c3cc(NC(=O)Cc4ccncc4)ccc3O[C@@H]2[C@@H](CO)O1 | / | . | / | / | /
O=[N+]([O-])c1ccc(N2CCc3ccccc3C2)cc1 | . | . | 73 | . | .
CC(C)(C)NC(=O)COC(=O)c1ccccc1Nc1ccc(SC(F)F)cc1 | . | . | 98 | . | .
NS(=O)(=O)c1ccc(CCNC(=O)COC(=O)Cc2ccc([N+](=O)[O-])cc2)cc1 | / | . | / | / | /
N/C(=N\OS(=O)(=O)c1ccc2ccccc2c1)c1ccncc1 | . | . | . | . | .
S=C1NC(c2ccccc2)=NCN1c1ccccc1 | . | . | . | . | .
COc1ccccc1CNC(=O)C[C@H]1CC[C@@H]2[C@H](COC[C@@H](O)CN2Cc2ccc3c(c2)OCO3)O1 | / | . | / | / | /
CCOc1ccccc1NC(=S)Nc1ccc2cn[nH]c2c1 | . | + | . | . | .
C[C@H]1CN([C@@H](C)CO)C(=O)c2cc(C#CCc3ccccc3)cnc2O[C@H]1CN(C)Cc1ccc(C(=O)O)cc1 | / | . | / | / | /
O=C(O)c1ccc(OCc2ccc(C(=O)O)o2)cc1 | . | . | . | . | .
C[C@@H]1CN([C@@H](C)CO)C(=O)c2cc(-c3ccc(C(=O)N(C)C)cc3)cnc2O[C@H]1CN(C)C(=O)CN(C)C | / | . | / | / | /
S=C(NN=C(c1ccccc1)c1ccccn1)N(Cc1ccccn1)Cc1ccccn1 | / | 66 | / | / | /
C=C[C@@H](C)[C@@H](OC(=O)Nc1ccc(OC)cc1)c1ccc(OCCO)cc1 | / | . | / | / | /
CCOc1cc(C2NN=C(c3ccccc3)S2)ccc1OCc1ccccc1Cl (stereo not given) | . | . | 53 | . | .
O=C(C[n+]1cc(-c2ccc(F)cc2)n2c1CCC2)Nc1nc(-c2ccccc2)cs1 | . | . | . | . | .
Cc1cc(C)cc(NC(=O)Cc2ccc(-n3cccc3)cc2)c1 | . | . | . | . | .
Cc1cc(=O)[nH]c(N/N=C/c2sccc2C)n1 | . | . | . | . | .
C[C@@H]1CCCCO[C@H](CN(C)CC2CC2)[C@H](C)CN([C@H](C)CO)C(=O)c2cc(NC(=O)C3CCCCC3)ccc2O1 | / | . | / | / | /
Cc1cccc2sc(NNC(=O)C3COc4ccccc4O3)nc12 (stereo not given) | . | . | . | . | -87
CCN1[C@@H]2c3ccc(-c4ccccc4)c(=O)n3C[C@@H]2[C@@H](CO)[C@@H]1C(=O)NCc1ccccc1 | / | . | / | / | /
CCOc1cc(C2NN=C(c3ccccc3)S2)ccc1OCc1ccc(F)cc1 (stereo not given) | . | . | 56 | . | .
Cc1ccc(-c2cnc3c(c2)C(=O)N([C@@H](C)CO)C[C@H](C)[C@@H](CN(C)S(C)(=O)=O)O3)cc1 | / | . | / | / | /
O/N=C/c1ccc(OCc2ccccc2)c(Br)c1 | . | . | 65.9 | . | .
